An excerpt weighted towards active compounds, which were near 12% of everything screened.
Sfp PPTase inh: qHTS Assay for Inhibitors of Bacillus subtilis Sfp phosphopantetheinyl transferase (PPTase); Biochemical Sfp PPTase activity, qHTS; AID 1490, 2009; actives 3.5% (n = 310,000); Potency, µM, for the others: largest response in the series, negative = inhibition, actives largely listed as inhibitors;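 note: the enzyme is Sfp with the accession as filed and its product quenches rhodamine fluorescence; 0% = enzyme reaction without inhibitor and -100% = no enzyme wells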
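Step 1, compound plus 15 nM Sfp-PPTase, 15 min, room temperature. Step 2, add rhodamine-CoA (5 uM) and BHQ-2-YbbR (12.5 uM). Step 3, read 525/598 nm fluorescence at 0 and 30 min.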
HP1b binding inh: HTS for Inhibitors of HP1-beta Chromodomain Interactions with Methylated Histone Tails | AlphaScreen HP1-beta / biotin-H3K9me3 peptide binding | Potency, µM (highest dose often 114 µM), without a hit: at the top dose activity change, negative = inhibition, usual class: inhibitors | AID 540317, 2011 | actives 0.56% (n = 390,000) | Chromobox protein homolog 1 (Homo sapiens), P83916; note: nearly all actives have a fitted effect of over 70% in size
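HP1-beta protein (50 nM final) preincubated 30 min at room temperature with biotinylated H3(1-18)K9me3 peptide (50 nM) in PBS pH 7.4, 0.01% Tween-20, then compound added for 30 min. AlphaScreen streptavidin donor/nickel chelate acceptor beads (10 ug/mL final), 30 min dark, luminescence read.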
L3MBTL1 inh: qHTS Assay for the Inhibitors of L3MBTL1 | AlphaScreen L3MBTL1–H3K9me1 peptide binding | Potency, µM (doses to about 57.1 µM), for the others: at the highest dose activity, negative = inhibition, usual class: inhibitors | actives 0.66% (n = 230,000) | AID 485360, 2010; note: % is set by controls: 0 for no effect and ±100 for the full control effect; nearly all actives have a fitted effect of over 60% in size
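AlphaScreen proximity signal between nickel-chelate acceptor and streptavidin donor beads (final 10 ug/mL) reports binding of 50 nM L3MBTL1 to 75 nM biotin-H3 K9me1 peptide; complex incubated with compounds 30 min at room temperature; cefsulodin titration as control.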
G9a inh: qHTS Assay for Inhibitors of Histone Lysine Methyltransferase G9a; G9a H3K9 monomethylation, AlphaScreen, 2 h; Histone-lysine N-methyltransferase EHMT2 (Homo sapiens), Q96KQ7; Potency, µM (top dose mostly 102 µM), for inactives: at the highest dose activity, negative = inhibition, hits mostly inhibitors; actives 8.8% (n = 350,000); note: % is set by controls: 0 for no effect and ±100 for the full control effect; nearly all actives have a fitted effect of over 75% in size
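Step 1: enzyme (final 20 nM) with compound, 15 min RT. Step 2: substrate peptide 500 nM and SAM 20 uM, 2 h RT. Step 3: anti-H3K9me1 antibody and AlphaScreen beads, 10 min, then plate read.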
JMJD2A Tudor inh: qHTS Assay for Inhibitors of JMJD2A-Tudor Domain; Lysine-specific demethylase 4A (Homo sapiens), O75164; AlphaScreen JMJD2A-Tudor / H3K4me3 peptide binding; Potency, µM (doses to about 114 µM), without a hit: at the highest dose activity change, negative = inhibition, hits mostly inhibitors; actives 4.4% (n = 390,000); AID 504339, 2011; note: % is set by controls: 0 for no effect and ±100 for the full control effect; nearly all actives have a fitted effect of over 50% in size
BAZ2B inh: qHTS Assay for Inhibitors of BAZ2B | Bromodomain adjacent to zinc finger domain protein 2B (Homo sapiens), Q9UIF8 | AlphaScreen BAZ2B-H3K14Ac peptide displacement | Potency, µM (top dose mostly 114 µM), for the others: top-dose activity change, negative = inhibition, most hits filed as inhibitors | actives 4.4% (n = 360,000); note: % is set by controls: 0 for no effect and ±100 for the full control effect; nearly all actives have a fitted effect of over 60% in size
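BAZ2B 50 nM plus b-H3(5-23)K14Ac 50 nM, PBS pH 7.4/0.01% Tween-20, 30 min RT; compound added (max 110 uM), 30 min RT; streptavidin donor/Ni-chelate acceptor beads 10 ug/mL final, 20 min dark; AlphaScreen read.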
An asterisk follows results filed as active; ? = inconclusive; . = no result shown; ! = repeats disagree; [ ] = dose if it differs, or a comment. Calls come from the whole dose curve; as a rule, active = well fitted curve in the direction sought with a large enough effect; inconclusive = small, poorly fitted or top-dose-only effect, or another doubt; inactive = no such curve, though single readings can be large; an effect the other way counts as inactive or inconclusive. Potency is the fitted concentration of half-maximal effect.

SMILES	Sfp PPTase inh	HP1b binding inh	L3MBTL1 inh	G9a inh	JMJD2A Tudor inh	BAZ2B inh
COc1ccc(-n2nc(C(=O)N3CCN(c4ccccc4OC)CC3)c3c4ccccc4n(C)c3c2=O)cc1Cl	.	62%	.	31%[59 µM]	-10%	.
Cc1[nH][nH]c(=O)c1C(c1c(C)[nH][nH]c1=O)c1cn(Cc2ccccc2Cl)c2ccccc12	-11%	?	-28%	14µM*	?	?
Cc1ccsc1CN(C(=O)c1ccc(OCC(C)C)cc1)C1CCS(=O)(=O)C1 (stereo not given)	.	16%	.	-6%[59 µM]	-19%	-15%
O=C(NCc1ccccc1F)c1cc2ccccn2n1	.	17%	.	-2%[59 µM]	-14%	1%
NC(=O)C1CCN(C2=C(NS(=O)(=O)c3ccc(Cl)cc3)C(=O)c3ccccc3C2=O)CC1	-15%	-20%	?	25µM*	?	35µM*
O=C(O)c1ccc(N/N=C/c2cn(Cc3ccccc3F)c3ccccc23)cc1	?	-16%	?	2%[12.7 µM]	56µM*	40µM*
CCN(CC)c1ccc(NC(=O)Nc2cccc3ccccc23)cc1	-21%	-10%	.	3.2µM*	-24%	?
Cc1cc(NCc2ccccn2)ccc1Br	-15%	-38%	-4%	25µM*	8.9µM*	50µM*
Cc1ccccc1NS(=O)(=O)c1ccc2[nH]cc(C(=O)NC(C)c3ccccc3)c(=O)c2c1 (stereo not given)	.	-12%	.	-38%[59 µM]	?	?
COC(=O)c1c(C)oc2c1cc(NS(=O)(=O)c1ccc(C(=O)O)cc1)c1ccccc12	-19%	1%	-14%	35µM*	-32%	?
C=CCn1c(-c2ccc(OC)c(OC)c2)n[nH]c1=S	79µM*	14%	-8%	-13%[59 µM]	25µM*	-8%
CCCC(=O)Nc1sc2c(c1C#N)CCCC2	13%	24%	0%	21%[59 µM]	-7%	8%
N#CCCN1CCN(S(=O)(=O)c2ccc3c(c2)CCC3)CC1	.	42%	5%	10%[12.7 µM]	-15%	12%
Cc1[nH]c2ccccc2c1/C=N/Nc1ccc([N+](=O)[O-])cc1	-12%	?	-23%	8.9µM*	-28%	?
O=C(Nc1nnc(C2CCCCC2)s1)C1CC(=O)N(c2ccc(F)cc2)C1 (stereo not given)	-3%	28%	.	18%[59 µM]	1%	-2%
CCOc1ccc(CCNC(=O)c2cn(CC)c3ccc(S(=O)(=O)N4CCc5ccccc5C4)cc3c2=O)cc1OCC	.	8%	.	-22%[59 µM]	?	.
Cc1cc(C)c(OCCOCCn2c(-c3ccc(Cl)cc3)nc3ccccc3c2=O)c(C)c1	.	70%	.	3%[59 µM]	31%	19%
Cc1ccc(CN2CCNC(=O)C2CC(=O)O)cc1 (stereo not given)	1%	36%	4%	16µM*	-4%	6%
Cc1cccc(N(C)S(=O)(=O)c2nnc(NC(=O)C(C)(C)C)s2)c1	.	107%	.	29%[59 µM]	28%	-16%
CCCCC(=O)Nc1ccc(C(=O)NNC(=O)CCc2ccccc2)cc1	2%	13%	-10%	21%[2.33 µM]	-15%	-2%
COc1ccc(CNC(=O)c2ccc(CNS(=O)(=O)c3ccc(F)cc3)cc2)cc1	.	27%	.	-6%[59 µM]	-15%	4%
Nc1ccc(C(=O)O)cc1[N+](=O)[O-]	12%	63%	17%	-4%	5%	-14%
COc1cccc(/C=C(\C#N)C(=O)Nc2ccc(NC(C)=O)cc2)c1OC	.	16%	.	2%[59 µM]	-17%	5%
COc1cc(-c2n[nH]c(=S)n2-c2cccc(C(F)(F)F)c2)cc(OC)c1OC	-20%	13%	30%	?	89µM*	5%
O=C(CNCC1CCCO1)Nc1ccccc1-n1cccc1 (stereo not given)	-25%	4%	3%	8.9µM*	5µM*	50µM*
SMILES	Sfp PPTase inh	HP1b binding inh	L3MBTL1 inh	G9a inh	JMJD2A Tudor inh	BAZ2B inh
Cn1c(SCc2nnc(-c3ccccc3Br)o2)nc2sc3c(c2c1=O)CCC3	79µM*	18%	-7%	-33%	-22%	-13%
Cc1cc(S(=O)(=O)Nc2ccc(-c3ccc(N4CCCCCC4)nn3)cc2)c(C)cc1Cl	.	10%[57 µM]	.	-25%[59 µM]	-20%	?
O=C(N/N=C/c1ccc(N2CCCCC2)o1)c1ccccc1	-107%	?	-15%	10µM*	50µM*	-9%
Cc1cccc(NC(=O)CSc2nnc(CSc3nc(C)cc(C)n3)o2)c1	12%	1%	-3%	6%[59 µM]	-5%[57.1 µM]	16%
COc1ccc(Nc2ncc(C(=O)Nc3cccc(Cl)c3)c3ccccc23)cc1	.	6%	.	-4%[59 µM]	79µM*	79µM*
O=[N+]([O-])c1ccc(NC2CCN(Cc3ccccc3)CC2)c([N+](=O)[O-])c1	13%	?	-3%	?	-72%	?
CCOC(=O)CC(=O)COc1nc2cc3c(nc2o1)CCCC3	-6%	40%	1%	45µM*	?	4%
CCn1cc(C(=O)NCCc2ccccc2)c(=O)c2cc(S(=O)(=O)N(C)C3CCCCC3)ccc21	.	22%	.	-34%[59 µM]	-20%	.
CCN(CCCNC(=O)c1ccc(N2CCCC2=O)cc1)c1cccc(C)c1	8%	-12%	-5%	28µM*	-23%	-37%
COc1ccc(/C(C)=N/NC(=S)NCCc2ccccc2)cc1	10%	-13%	-23%	-40%	?	25µM*
COc1cc2c(=O)n(Cc3ccco3)c(=O)n(CC(=O)c3cccc(Br)c3)c2cc1OC	79µM*	29%	2%	39%[0.501 µM]	11%	0%[57.1 µM]
Oc1ccc(C(=S)N2CCCCCC2)cc1	56µM*	-18%	0%	32µM*	-32%	-1%[57.1 µM]
COC(=O)C1=C[C@@H](C(=O)OC)[C@@H]2C3=C(C(=O)C2(C)C)[C@H](c2ccccc2)[C@@H]2C(=O)N(c4ccccc4)C(=O)[C@@H]2[C@@H]3C1	-2%	37%	.	.	-19%	.
O=C(Cc1ccc(S(=O)(=O)N2CCOCC2)s1)Nc1ccccc1N1CCOCC1	2%	9%	.	45µM*	-17%	.
O=C(Cn1ccn(-c2ccc(F)cc2)c(=O)c1=O)NCCc1ccccc1	.	23%	.	-30%[59 µM]	-9%	?
CC1CCN(S(=O)(=O)c2ccc3c(c2)N(C)C(=O)CC(=O)N3C)CC1	-29%	12%	0%	28µM*	-2%	-33%
Cc1cc(N2CCOCC2)nc2ccc(NC(=O)C3CCCCC3)cc12	.	56%	.	.	-11%	.
